Measurements reported in PubChem BioAssay AID602310 (National Center for Advancing Translational Sciences (NCATS), 2012).
Out of some 410,000 compounds screened, about 310 (0.076%) were called active. About 2% were inconclusive and are not listed. The sample holds actives, similar compounds and a random draw of the others, so the mix is not that of the screen. Values without a mark were called inactive. Calls follow the shape of the dose curve; as a rule, active = well fitted curve in the direction sought with a large enough effect; inconclusive = small, poorly fitted or top-dose-only effect; inactive = flat fitted curve, though single readings scatter.

Target: DNA dC->dU-editing enzyme APOBEC-3G (Homo sapiens) (UniProt Q9HC16)
Assay: qHTS for Inhibitors of Vif-A3G Interactions: qHTS; also: nearly all actives have a fitted effect of over 60% in size;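 as to activity, negative = active: hits raise eYFP signal because A3G escapes Vif-driven loss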
Settings: HeLa A3G-eYFP + Vif (tagged APOBEC3G with the HIV-1 protein that degrades it), YFP fluorescence, overnight; series mostly up to 46.1 µM; activity, negative = active: at the top concentration
Source text: The recent discovery and characterization of host restriction factors, which provide a potent defense to invading retroviruses, has provided new targets for antiviral drug development. APOBEC3G (A3G) and APOBEC3F (A3F) are potent cytidine deaminases that block HIV-1 replication; HIV-1 expresses the Vif protein, which counteracts A3G and A3F by binding to them and inducing their proteasomal degradation. The Vif-A3G and Vif-A3F interactions provide two potential targets for development of small molecules which can interfere with the ability of Vif to degrade A3G or A3F. […] To identify inhibitors that can interfere with Vif mediated degradation of A3G and A3F, we have developed Hela cell lines that stably express A3G or A3F tagged with eYFP at the C-terminal end (A3G-eYFP or A3F-eYFP, respectively) and Vif. In the absence of an inhibitor, Vif induces degradation of A3G-eYFP and A3F-eYFP, and the cells are not fluorescent. In the presence of an inhibitor, it is expected that Vif will be unable to degrade A3G-eYFP and/or A3F-eYFP, resulting in an increase in yellow fluorescence. In this assays Vif A3G was screened against the Molecular Library Small Molecule Repository (MLSMR). NIH Chemical Genomics Center [NCGC] NIH Molecular Libraries Probe Centers Network [MLPCN] MLPCN Grant: MH093245 Assay Submitter (PI): Vinay Pathak, National Cancer Institute
5 uL of 700 cells/well of A3G-YFP cells are dispensed into black, clear bottom plates. The plates are incubated overnight at 37 deg C. 23 nL of compounds are added by pintool. The plates are incubated overnight at 37 deg C and then read on the TTP Acumen (Ex 488/ Em 500-530).
% is scaled to controls: 0 for no effect and ±100 for the full control effect; potency is read from the fitted curve at half-maximal effect.

Chain of DNA dC->dU-editing enzyme APOBEC-3G (Homo sapiens) (Q9HC16 whole entry, looked up): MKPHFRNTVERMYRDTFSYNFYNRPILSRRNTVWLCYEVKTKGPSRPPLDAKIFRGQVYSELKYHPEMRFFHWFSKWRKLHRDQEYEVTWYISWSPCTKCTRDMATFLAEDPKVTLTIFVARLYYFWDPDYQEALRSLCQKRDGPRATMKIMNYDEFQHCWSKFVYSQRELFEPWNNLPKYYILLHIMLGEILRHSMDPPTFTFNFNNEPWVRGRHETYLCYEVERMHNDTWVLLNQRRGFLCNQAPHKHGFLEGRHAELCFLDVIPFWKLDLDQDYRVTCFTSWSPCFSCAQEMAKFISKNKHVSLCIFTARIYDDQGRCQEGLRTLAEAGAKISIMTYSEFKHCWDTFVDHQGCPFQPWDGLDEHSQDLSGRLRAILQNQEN

Compound	activity, negative = active [%]	Potency
CCCCOc1ccc(C(=O)N2CC(=O)Nc3ccc(Br)cc3C2c2ccc(F)cc2)cc1 (stereo not given)	-0.538	–
Cc1[nH]c2ccccc2c1C(=O)C(=O)N(C)c1ccccc1	0.569	–
CC(C)c1ccc(NC(=O)Cn2c3ncccc3c(=O)n2-c2ccccc2)cc1	1.84	–
Brc1cccc[n+]1Cc1cccc(C[n+]2ccccc2Br)c1	-5.54	–
CCn1c(=O)c(=O)n(CC)c2cc(N3CCCCC3)c(NC(=O)c3cccc(F)c3)cc21	0.845	–
CCOC(=O)c1ccc(NC(=O)C2CC(=O)NC(=Nc3ccc(C)c(C)c3)S2)cc1 (stereo not given)	1.17	–
Cc1ccc(CSc2oc(-c3cccs3)nc2S(=O)(=O)c2ccc(C)cc2)cc1	-5.68	–
COc1ccc(CNC(=O)c2ccc3c(c2)nc2n3CCOC2)c(OC)c1	2.94	–
N#CC1=C(N)Oc2c(sc3ccccc23)C1c1ccco1 (stereo not given)	–	11.2 µM (active)
Cc1cccc(-c2nnc(SC(C)C(=O)Nc3ccccc3)n2C)c1 (stereo not given)	-0.805	–
CCc1nn(CC(=O)Nc2cccc(C)c2C)c(=O)c2cc3sccc3n12	2.56	–
O=C1COc2ccc(-c3csc(-c4ccc(Cl)cc4)n3)cc2N1	-0.481	–
CC(=O)c1ccc[n+](C(C)CCC(C)[n+]2cccc(C(C)=O)c2)c1 (stereo not given)	4.94	–
COC(=O)c1ccccc1NC(=O)c1cnn(-c2ccc(F)cc2)c1-n1cccc1	-4.09	–
C=C1C=C(C(F)F)n2ncc(C(=O)NCCc3ccccc3OC)c2N1	1.18	–
Cc1cccc(CNC(=O)c2cnc3sc(N4CCCCC4)nn3c2=O)c1	2.64	–
Cc1c(-c2nsc(NC(=O)c3cccc(Cl)c3)n2)nnn1-c1ccccc1C(F)(F)F	4.58	–
Cc1ccc2nc(/C(C#N)=C/c3ccccc3F)[nH]c2c1	-5.05	–
COc1ccccc1/C=C/c1nc(C#N)c(NC(C)c2ccccc2)o1 (stereo not given)	0.452	–
O=C(OC12CC3CC(CC(C3)C1)C2)c1ccc(NCc2cc(O)ccc2O)cc1	–	6.31 µM (active)
CN(N=O)c1ccc(C=C2c3ccccc3-c3ccccc32)cc1	-1.54	–
Cc1ccc(Cl)cc1N1CCN(S(=O)(=O)c2cc3[nH]c(=O)c(=O)[nH]c3cc2C)CC1	0.0103	–
Cc1ccc(C=O)cc1Cl	0.329	–
CC(C)OC(=O)c1ccc(NCc2cc(O)ccc2O)cc1Cl	–	12.6 µM (active)
Cc1ccc(S(=O)(=O)c2nc(-c3ccco3)oc2SCC(=O)Nc2ccc(F)cc2)cc1	-4.15	–
O=C(Nc1cc(C(F)(F)F)ccc1Cl)c1cc2nc(-c3ccc4c(c3)OCO4)cc(C(F)(F)F)n2n1	0.316	–
CCOc1ccc(S(=O)(=O)c2cn(Cc3ccccc3)c3ccc(OCC)cc3c2=O)cc1	-5.11	–
CCOc1ccc(N(CC)S(=O)(=O)N2CCCC(C(=O)NCc3ccc(Cl)cc3)C2)cc1 (stereo not given)	3.88	–

Compound	activity, negative = active [%]	Potency
C=COC(=O)N1CCN(/[N+]([O-])=N/Oc2ccc([N+](=O)[O-])cc2[N+](=O)[O-])CC1	-11.3	–
CN(C)c1ccc(/C=N\Nc2ccc([N+](=O)[O-])cc2[N+](=O)[O-])cc1Cl	3.64	–
COc1cc2c(=O)c(S(=O)(=O)c3ccc(C(C)C)cc3)cn(Cc3ccccc3C)c2cc1OC	-1.18	–
CN(C)c1ccc(/C=C/c2sc3ccccc3[n+]2C)cc1	3.75	–
CC1(C)C=Cc2c(ccc(C(=O)/C=C/c3ccccc3)c2O)O1	-4.83	–
Clc1cccc[n+]1CCCC[n+]1ccccc1Cl	-3.41	–
CCOc1ccc(N(CC)S(=O)(=O)N2CCCC(C(=O)Nc3ccc(C(C)=O)cc3)C2)cc1 (stereo not given)	3.2	–
COc1cc(NC(=O)CN2CCN(S(=O)(=O)c3ccc(Br)cc3)CC2)cc(OC)c1	6.1	–
CCOC(=O)c1cc2c(=O)n3ccccc3nc2n(CC2CCCO2)c1=NC(=O)c1ccccc1Br (stereo not given)	-6.1	–
CC(C)(C)C1CCC(NC(=O)c2cnn3c2NC(=C2CC2)C=C3C(F)F)CC1 (stereo not given)	2.17	–
O=C1NC(c2ccccc2)Oc2ccccc21 (stereo not given)	0.257	–
CC1CCc2noc(NC(=O)c3ccc([N+](=O)[O-])cc3)c2C1 (stereo not given)	-0.497	–
COc1ccc(OCC(=O)Nc2cccc(C(=O)OCc3cc(=O)n4nc(C)sc4n3)c2)cc1	1.27	–
COc1cccc(C(=O)NC(=O)Nc2ccc(-c3cc(C(F)(F)F)nn3-c3ccccc3)cc2)c1	3.03	–
COc1cccc(NC(=O)Cn2c(=O)cc(C)c3c(C)nn(-c4cccc(F)c4)c32)c1	0.977	–
CCCCC(CCCC)c1ccc(C=Nc2ccc(/C=C/c3ccnc4ccccc34)cc2)cc1	-7.47	–
CCOC(=O)c1ccc(-c2ccc(/C=C(\C#N)C(=O)Nc3ccc(C)cc3)o2)cc1	2.39	–
Cc1nc2nc(SCC(=O)N(Cc3ccccc3)C(C)C)nn2c(C)c1Cc1ccccc1Cl	-4.58	–
CCCN(CCC)c1nc2c(C)cccn2c(=O)c1/C=C1/SC(=S)N(Cc2ccco2)C1=O	–	3.16 µM (active)
COc1ccc(-c2[nH]c3c(c2-c2c(-n4cccc4)n(C)c(=O)n(C)c2=O)c(=O)n(C)c(=O)n3C)cc1	4.14	–
OC(Cc1ccc2ccccc2n1)c1ccc(Cl)c(Cl)c1 (stereo not given)	-0.459	–
COc1cccc(/C=N/NC(=O)c2[nH]nc3c2CCc2ccccc2-3)c1O	–	8.91 µM (active)
C=CCOc1cccc(C2NC(=O)c3ccccc3O2)c1 (stereo not given)	-7.4	–
CN(C)CCCn1c(SCCN2C(=O)c3ccccc3C2=O)nc2ccccc2c1=O	0.0321	–
O=C(CCSCc1cccc(F)c1)NCc1ccccc1	1.45	–
O=C1CN(C(=O)Nc2ccccc2C(F)(F)F)C(c2ccccc2)c2c(sc3c2CCCC3)N1 (stereo not given)	-1.24	–
O=C(COC(=O)c1ccccc1OCCOc1ccccc1)Nc1cccc(Br)c1	0.386	–
